Results on 15 compounds are retold here after PubChem BioAssay.

Each structure is given as a SMILES string. For part of these data: Potency and affinity values are given separately. Active and inactive are the calls of the source.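 The calls were made as follows, unless noted: active = calcium signal ratio cut to more than 3 SD under the fully stimulated control mean yet still positive, in both repeats and the primary screen; inactive = the rest.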

The test system of assay [1] is TRPC4 beta (transient receptor potential cation channel C4), mouse. The experiment in a line: activators of mouse TRPC4 channel, confirmation, cell-based, Fluo4 calcium, HEK293 TRPC4beta/mu-opioid, duplicates, 10 µM (AID 2426;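 active = fluorescence ratio normalized to control raised more than 50% in primary screen plus both repeat runs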;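 as to activation: percent rise of integrated ratio over buffer wells lacking compound which define 0%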). Particulars: Fluo4 calcium fluorescence, at 10 µM; active compounds read high.
The subject of assay [2] is transient receptor potential cation channel C4 beta (TRPC4), mouse. The experiment in a line: activators of mouse TRPC4 channel, confirmation, cell-based, second round, Fluo4, HEK293 TRPC4beta/mu-opioid, 1 µM (AID 2461;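 active = primary screen active and over 50% activation in each of two duplicate runs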;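 as to activation: 0% = wells without test compound as baseline of integrated fluorescence ratio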). To be noted: Fluo4 calcium fluorescence, at 1 µM; active compounds read high.
Assay [3] relates to TRPC4 (transient receptor potential cation channel C4 beta), mouse. The experiment in a line: positive allosteric modulators of mouse TRPC4, confirmation, cell-based, second round, Fluo-4, HEK293 TRPC4beta/mu-opioid, 1 µM (AID 2554;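 active = primary screen hit whose fluorescence ratio, in both repeats, exceeds the weak agonist control mean by 3 SD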). To be noted: DAMGO EC20, Fluo-4 calcium flux, at 1 µM; active compounds read high.
Assay [4] deals with TRPC4 beta (transient receptor potential cation channel C4), mouse. The experiment in a line: positive allosteric modulators of mouse TRPC4, confirmation, cell-based, Fluo-4, HEK293 TRPC4beta/mu-opioid (AID 2555;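 active = primary screen hit whose calcium fluorescence ratio, in both repeats, exceeds the weak agonist control mean by 3 SD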). Particulars: DAMGO EC20, Fluo-4 calcium flux, at 10 µM; active compounds read high.
Assay [5] concerns the target Short transient receptor potential channel 4 (Mus musculus) (UniProt Q9QUQ5). The experiment in a line: inhibitors of mouse TRPC4 channel, confirmation, cell-based, Fluo4, HEK293 TRPC4beta/mu-opioid (AID 2636;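 active = calcium signal cut by more than 3 SD below the full-agonist control yet still positive, in both repeats and the earlier primary screen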). Particulars: DAMGO, Fluo4 calcium flux, at 10 µM; active compounds read high.
Assay [6] shares this target. The experiment in a line: inhibitors of mouse TRPC4 channel, confirmation, cell-based, second round, Fluo4, HEK293 TRPC4beta/mu-opioid, 1 µM (AID 2637). Particulars: Fluo4 calcium flux, DAMGO, at 1 µM; active compounds read high.
The target is the same in assay [7]. The experiment in a line: TRPC4 positive allosteric modulators, dose response, cell-based, HEK293 TRPC4/mu-opioid, Fluo-4 calcium, EC20 DAMGO (AID 434941;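 active = earlier screen potentiator hit that boosts the TRPC4 ion channel at some dose, with a dose response; inactive = no potentiation, no dose response, or not a prior hit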;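 also: calcium entry triggered by an EC20 dose of DAMGO at the co-expressed mu-opioid receptor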).
Assay [8] shares this target. The experiment in a line: mouse TRPC4 channel inhibitors, dose response, cell-based, HEK293 TRPC4/mu-opioid, Fluo-4 calcium (AID 434942;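 active = primary screen inhibitor hit that blocks the TRPC4 channel at some tested dose, yielding a dose curve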).
The target of assay [9] is Short transient receptor potential channel 6 (Mus musculus) (UniProt Q61143). The experiment in a line: inhibition of mouse TRPC6 channel, confirmation, selectivity assay for TRPC4 inhibitor project, cell-based, HEK293, membrane potential dye, duplicate (AID 434948;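 active = active in primary screen and both duplicates, each dropping signal beyond three positive-control SD with fluorescence still positive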). Particulars: HEK293 TRPC6, membrane potential dye fluorescence, at 10 µM, stimulated with maximal-effect acetylcholine; active compounds read high.

Assay [10] shares this target. The experiment in a line: activation of mouse TRPC6 channel, confirmation, selectivity assay for TRPC4 activator project, cell-based, HEK293, membrane potential dye, duplicate (AID 434950;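 active = membrane potential signal rise above negative control mean plus 3 SD in both duplicates, also active in the earlier TRPC4 screen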;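 as to activation: 0% = buffer only wells and 100% = acetylcholine maximal-effect wells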). Particulars: HEK293 TRPC6, membrane potential fluorescence, at 10 µM; active compounds read high.
Assay [11] shares this target. The experiment in a line: TRPC6 potentiation by TRPC4 potentiator hits, confirmation, selectivity assay for TRPC4 potentiator project, HEK293 cells, membrane potential dye, duplicate (AID 434952;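 active = compound raising the membrane signal above positive-control mean plus 3 SD in both repeats, and a primary screen hit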). To be noted: HEK293 TRPC6, membrane potential dye fluorescence, at 10 µM, maximal acetylcholine added after compound; active compounds read high.
For assay [12], the target named is Short transient receptor potential channel 4 (Mus musculus) (UniProt Q9QUQ5). The experiment in a line: calcium flux activators in TRPC4/5HT1a cells, counter-screen for TRPC4 activator project, cell-based, second counter screen, HEK293 TRPC4/5HT1a, Fluo-4 (AID 434977;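 active = calcium signal rise above buffer-control mean plus 5 SD in both duplicates, and also a hit in the primary screen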;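 as to activation: plate controls were assay buffer for no effect and maximal serotonin response for full effect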). To be noted: Fluo-4 calcium flux, at 10 µM; active compounds read high. In general terms: A change in cytosolic calcium serves as a functional read-out for many receptors and channels.

Assay [13] in a line: calcium flux inhibitors in TRPC4/5HT1a cells, confirmation, counter-screen for TRPC4 inhibitor project, cell-based, second counter screen, HEK293 TRPC4/5HT1a, Fluo-4 (AID 434978;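 active = primary screen active whose calcium signal fell more than 3 SD beyond the full-serotonin control mean in both duplicate plates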;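 also: serotonin given first at submaximal then at maximal dose after compound preincubation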). Particulars: Fluo-4 calcium flux, at 10 µM, serotonin added to trigger calcium flux; active compounds read high.
Assay [14] has as its system TRPC4 (mouse), co-expressed with 5HT1a in HEK293. The experiment in a line: calcium flux potentiators in TRPC4/5HT1a cells, confirmation, counter-screen for TRPC4 potentiator project, cell-based, second counter screen, HEK293 TRPC4/5HT1a, Fluo-4 (AID 434979;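 active = signal rise over 3 SD above mean of control wells given weak agonist, in both repeats and first screen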). Particulars: Fluo-4 calcium flux, at 10 µM, serotonin added at its EC20 dose; active compounds read high.
Assay [15] in a line: calcium flux activation in mu-opioid HEK293 cells, confirmation, counter-screen for TRPC4 activator project, cell-based, HEK293 mu-opioid receptor line (AID 449723;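 active = hit in primary screen, with calcium signal over 5 SD above buffer well mean in both duplicates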;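 also: counter screen cells carry the mu-opioid receptor alone and lack TRPC4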). To be noted: Fluo-4 calcium fluorescence, at 10 µM; active compounds read high.
The nature of assay [16]: calcium flux enhancement in mu-opioid HEK293 cells, confirmation, counter-screen for TRPC4 allosteric potentiator project, cell-based, HEK293 mu-opioid receptor line (AID 449724;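 active = calcium signal rise more than 3 SD above the low-dose agonist control mean, in both duplicate plates and the primary screen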;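 also: HEK293 cells carrying mu-opioid receptor only with no TRPC4 channel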). Particulars: Fluo-4 calcium flux, at 10 µM, compound added before EC20 DAMGO stimulus; active compounds read high.

Sequence of Short transient receptor potential channel 6 (Mus musculus) (Q61143 whole entry, looked up): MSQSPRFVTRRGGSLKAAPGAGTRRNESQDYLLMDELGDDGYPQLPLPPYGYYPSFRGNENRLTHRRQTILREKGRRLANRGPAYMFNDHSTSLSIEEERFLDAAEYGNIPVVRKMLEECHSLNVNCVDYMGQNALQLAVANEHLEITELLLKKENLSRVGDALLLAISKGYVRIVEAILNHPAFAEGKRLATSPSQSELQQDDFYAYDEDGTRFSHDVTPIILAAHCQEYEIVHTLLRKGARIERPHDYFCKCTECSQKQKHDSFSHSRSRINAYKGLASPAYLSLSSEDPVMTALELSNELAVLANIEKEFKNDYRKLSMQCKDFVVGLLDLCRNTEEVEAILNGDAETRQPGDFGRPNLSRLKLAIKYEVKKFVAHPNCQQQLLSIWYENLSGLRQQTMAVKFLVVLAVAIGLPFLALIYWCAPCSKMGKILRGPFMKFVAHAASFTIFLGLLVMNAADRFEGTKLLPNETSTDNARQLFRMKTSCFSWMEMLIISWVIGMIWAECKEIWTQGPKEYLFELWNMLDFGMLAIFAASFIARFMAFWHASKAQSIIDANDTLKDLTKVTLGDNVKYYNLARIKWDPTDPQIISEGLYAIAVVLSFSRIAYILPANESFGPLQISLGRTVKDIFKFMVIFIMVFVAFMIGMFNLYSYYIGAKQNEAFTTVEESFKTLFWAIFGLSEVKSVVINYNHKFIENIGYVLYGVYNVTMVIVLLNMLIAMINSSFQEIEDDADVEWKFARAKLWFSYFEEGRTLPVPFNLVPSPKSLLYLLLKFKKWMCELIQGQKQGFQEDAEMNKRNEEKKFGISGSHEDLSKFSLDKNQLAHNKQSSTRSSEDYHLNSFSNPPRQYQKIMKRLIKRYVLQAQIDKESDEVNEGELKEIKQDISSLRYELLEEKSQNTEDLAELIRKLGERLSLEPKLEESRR
Sequence of Short transient receptor potential channel 4 (Mus musculus) (Q9QUQ5 whole entry, looked up): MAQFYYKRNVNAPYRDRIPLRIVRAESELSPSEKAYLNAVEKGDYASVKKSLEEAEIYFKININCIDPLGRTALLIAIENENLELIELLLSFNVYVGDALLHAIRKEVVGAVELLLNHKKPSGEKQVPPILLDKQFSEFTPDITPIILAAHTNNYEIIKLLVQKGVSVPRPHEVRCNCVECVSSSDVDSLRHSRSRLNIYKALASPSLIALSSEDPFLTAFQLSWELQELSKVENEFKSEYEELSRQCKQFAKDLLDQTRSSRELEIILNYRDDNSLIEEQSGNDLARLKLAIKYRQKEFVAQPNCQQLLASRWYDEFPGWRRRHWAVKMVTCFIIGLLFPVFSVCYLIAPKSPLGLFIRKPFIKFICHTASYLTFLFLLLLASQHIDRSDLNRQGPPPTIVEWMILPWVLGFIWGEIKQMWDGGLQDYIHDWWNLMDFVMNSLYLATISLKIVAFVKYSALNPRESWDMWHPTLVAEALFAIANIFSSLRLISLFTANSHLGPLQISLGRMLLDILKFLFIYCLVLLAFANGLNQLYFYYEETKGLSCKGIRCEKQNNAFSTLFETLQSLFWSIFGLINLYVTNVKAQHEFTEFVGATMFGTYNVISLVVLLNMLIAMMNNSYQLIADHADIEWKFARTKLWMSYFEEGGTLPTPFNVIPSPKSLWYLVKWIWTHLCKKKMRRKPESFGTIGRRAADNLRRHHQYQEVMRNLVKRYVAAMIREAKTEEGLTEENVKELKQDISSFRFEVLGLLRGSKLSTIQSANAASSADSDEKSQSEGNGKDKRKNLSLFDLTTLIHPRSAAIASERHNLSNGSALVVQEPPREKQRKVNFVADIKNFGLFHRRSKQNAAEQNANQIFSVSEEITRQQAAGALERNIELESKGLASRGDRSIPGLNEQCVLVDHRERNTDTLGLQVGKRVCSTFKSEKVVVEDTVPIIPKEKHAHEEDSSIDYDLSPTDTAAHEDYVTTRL

As to `CCN(c1ccccc1)S(=O)(=O)c1ccc(C(=O)N(CCCN(C)C)c2nc3cc4c(cc3s2)OCO4)cc1`, the activation in assay [1] is 99% (active). Moreover, the outcome in [2], in assay [3], in assay [4], in assay [5], in assay [6] and in assay [7] was inactive. In addition, the outcome in [8], in assay [9], in [10], in assay [11], in assay [12] and in [13] was inactive. Further, the result in assay [14], in assay [15] and in assay [16] was inactive.
Turning to `COc1ccc(C2Nc3ccccc3C(=O)N2Cc2ccco2)cc1COc1ccc(NC(C)=O)cc1` (stereo not given), the result in assay [1], in assay [2], in [3], in assay [4], in assay [5] and in assay [6] was inactive. Further, the result in assay [7], in assay [8], in assay [9], in assay [11], in assay [12] and in assay [13] was inactive. Also, the outcome in assay [14], in assay [15] and in assay [16] was inactive. The activation in assay [10] is 29% (active).
As for `Cc1csc2c(N3CCN(C(=O)NC(C)(C)C)CC3)ncnc12`, the values for the activation in assay [1] and in [12] were 92% (active) and 36.7% (active), respectively. Besides, the outcome in [2], in [3], in assay [4], in assay [5], in [6] and in assay [7] was inactive. Further, the result in assay [8], in assay [9], in assay [10], in assay [11], in assay [13] and in [14] was inactive. The outcome in assay [15] and in assay [16] was inactive.
As to `O=C(NCCCN1CCN(CCCNC(=O)c2ccc3c(c2)OCO3)CC1)c1ccc2c(c1)OCO2`, the results for the activation in assay [1], in assay [2] and in assay [12] were 112% (active), 76% (active) and 37.2% (active), respectively. Also, the result in assay [3], in assay [4], in assay [5], in [6], in [7] and in [8] was inactive. Also, the compound was called inactive in assay [9], in [10], in assay [11], in assay [13], in assay [14] and in assay [15]. Moreover, the outcome in [16] was inactive.
For `CCOC(=O)C1(CCc2ccccc2)CCN(Cc2ccc(OC)cc2)CC1`, the results for the activation in [1] and in assay [10] were 101% (active) and 77.5% (active), respectively. Also, the outcome in assay [2], in [3], in [4], in assay [5], in assay [6] and in [7] was inactive. Besides, the outcome in [8], in [9], in [11], in [12], in assay [13] and in assay [14] was inactive. Also, the outcome in [15] and in assay [16] was inactive.
With `Cc1ccccc1OCC(=O)NNC(=S)NC(=O)c1ccco1`, the activation in assay [1] is 103% (active); in assay [10], 31.5% (active); in assay [12], 42.5% (active). For the same compound, the outcome in assay [2], in assay [3], in [4], in assay [5], in assay [6] and in [7] was inactive. The result in assay [8], in [9], in [11], in [13], in assay [14] and in assay [15] was inactive. Further, the outcome in [16] was inactive.
Turning to `CN(C)C(CNC(C(=O)Nc1ccc(F)cc1)c1ccccc1)c1ccccc1` (stereo not given), the activation in assay [1] is 126% (active); in assay [2], 68% (active). Besides, the result in [3], in [4], in assay [5], in assay [6], in assay [7] and in assay [8] was inactive. In addition, the call in assay [9], in assay [10], in [11], in [12], in [13] and in [14] was inactive. For the same compound, the result in [15] and in [16] was inactive.
Regarding `Cc1ccc(C(=O)NNC(=S)NC(=O)c2ccc(Cl)cc2)cc1`, the outcome in assay [1], in assay [2], in [3], in assay [4], in assay [5] and in assay [6] was inactive. For the same compound, the result in assay [7], in [8], in [9], in [11], in assay [13] and in assay [14] was inactive. The result in assay [15] and in assay [16] was inactive. Moreover, the activation in assay [10] is 29.5% (active); in assay [12], 77.8% (active).
Take `C=CCn1c(CCNC(=O)c2ccco2)nc2ccccc21`: the activation in assay [1] was 165% (active); in assay [2], 70% (active); in assay [12], 55% (active). The outcome in assay [3], in [4], in [5], in assay [6], in assay [7] and in assay [8] was inactive. The result in assay [9], in assay [10], in assay [11], in assay [13], in assay [14] and in [15] was inactive. Besides, in assay [16], the result was inactive.
Take `O=C(c1cccs1)N1CCN(c2ncc(Br)cn2)CC1`: the activation in [1] is 215% (active); in assay [2], 91% (active); in [10] it was 35.5% (active); in [12], 79.8% (active). Moreover, the result in assay [3], in [4], in [5], in [6], in assay [7] and in assay [8] was inactive. For the same compound, the result in [9], in [11], in assay [13], in assay [14], in assay [15] and in assay [16] was inactive.
Consider `Cc1cc(C)cc(C(=O)N(CCc2ccccc2)C2=CC3CCC(C2)N3C)c1` (stereo not given), for which the activation in [1] is 86% (active); in assay [2], 57% (active); in [10], 67% (active). In addition, the result in assay [3], in assay [4], in assay [5], in assay [6], in [7] and in [8] was inactive. Further, the compound was called inactive in assay [9], in assay [11], in assay [12], in [13], in assay [14] and in [15]. For the same compound, the result in assay [16] was inactive.
For the compound `CCOC(=O)C1(CCOc2ccccc2)CCN(Cc2ccc(NC(C)=O)cc2)CC1`, the activation was 146% (active) in assay [1], 68% (active) in assay [2] and 51% (active) in assay [10]. The outcome in [3], in assay [4], in assay [5], in assay [6], in assay [7] and in assay [8] was inactive. In addition, the result in assay [9], in assay [11], in assay [12], in assay [13], in [14] and in assay [15] was inactive. In assay [16], the result was inactive.
Take `CC1CCCN(CCCNC(=O)c2ccc3c(c2)N(Cc2ccccc2F)C(=O)c2ccccc2S3(=O)=O)C1` (stereo not given): the figures for the activation in [1], in [2] and in [12] were 125% (active), 68% (active) and 24.4% (active), respectively. For the same compound, the outcome in [3], in assay [4], in assay [5], in assay [6], in assay [7] and in [8] was inactive. Besides, the result in [9], in assay [10], in assay [11], in assay [13], in [14] and in assay [15] was inactive. Further, in assay [16], the outcome was inactive.
For `Cc1ccc(Cl)cc1NC(=O)CNCC(c1ccccc1)N(C)C` (stereo not given), the result in assay [1], in [2], in [3], in assay [4], in assay [5] and in assay [6] was inactive. Moreover, the result in assay [7], in assay [8], in [9], in assay [11], in assay [12] and in [13] was inactive. The outcome in assay [14], in assay [15] and in [16] was inactive. For the same compound, the activation in [10] was 47.5% (active).
Take `CN(C)CCCN(C(=O)c1ccc(S(=O)(=O)N(C)C2CCCCC2)cc1)c1nc2ccc(F)cc2s1`: the activation in assay [1] is 155% (active); in [12] it was 5.36% (active). Moreover, the outcome in assay [2], in assay [3], in [4], in assay [5], in [6] and in assay [7] was inactive. Besides, the result in [8], in assay [9], in assay [10], in [11], in assay [13] and in [14] was inactive. For the same compound, the result in assay [15] and in assay [16] was inactive.
